High-throughput results from PubChem.
Shown are actives, neighbours in structure and some others; about 7.5% of the full set was active somewhere.
SMN2 splice up: increases expression of the SMN2 splice variant | 210,000 tested, 2.8% active | HEK293 SMN2-luciferase splicing reporter, luminescence, 30-36 h | Potency, µM (highest dose often 46.1 µM), inactives show at the highest dose activity change, positive = activation, most hits filed as activators; note: % of control where 0% means no effect; nearly all actives have a fitted effect of over 55% in size
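qHTS luciferase splicing reporter: luminescence rises when SMN2 exon 7 is included in transfected HEK293 cells. Compound exposure lasted 30-36 h at 37C, with 4.5 mM final sodium butyrate as control, followed by a ONE-Glo read.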
FLuc counter: firefly luciferase modulation, counter-screen for miR-21 project; P08659; purified FLuc, Km substrates, luminescence inhibition; Potency, µM (series often up to 57.5 µM), without a hit: at the highest dose activity change, negative = inhibition, hits mostly inhibitors; 360,000 tested, 6.9% active; AID 588342;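 note: plate controls were vehicle for no effect and reference inhibitor for full effect; nearly all actives have a fitted effect of over 55% in size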
Target sequence (P08659 whole entry, looked up): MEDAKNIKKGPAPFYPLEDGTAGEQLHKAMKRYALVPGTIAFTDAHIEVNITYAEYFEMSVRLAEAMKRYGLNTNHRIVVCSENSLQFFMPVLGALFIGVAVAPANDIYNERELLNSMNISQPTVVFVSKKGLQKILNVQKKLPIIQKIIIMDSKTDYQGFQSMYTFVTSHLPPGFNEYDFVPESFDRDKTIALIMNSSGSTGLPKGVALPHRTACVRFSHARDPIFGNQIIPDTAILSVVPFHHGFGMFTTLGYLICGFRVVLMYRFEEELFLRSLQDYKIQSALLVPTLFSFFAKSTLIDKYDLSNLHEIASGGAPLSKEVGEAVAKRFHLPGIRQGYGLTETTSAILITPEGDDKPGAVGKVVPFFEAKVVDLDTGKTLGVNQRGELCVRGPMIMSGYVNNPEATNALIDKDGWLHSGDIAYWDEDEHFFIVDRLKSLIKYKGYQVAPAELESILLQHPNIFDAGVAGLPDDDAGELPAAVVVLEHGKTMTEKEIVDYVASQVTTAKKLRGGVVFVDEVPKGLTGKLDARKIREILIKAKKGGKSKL
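Purified P. pyralis luciferase (10nM final) with 10uM D-luciferin and 10uM ATP (Km levels) in 50mM Tris acetate pH 7.5, 10mM Mg acetate, 0.01% Tween-20, 0.05% BSA; qHTS 6-point titration, ~60 µM downward; luminescence read.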
NPC1 prom act: activates the NPC1 promoter; Huh7 NPC1 promoter luciferase reporter, 24 h; Potency, µM (titrated, usually from 9.22 µM), inactives show top-dose activation, usual class: activators; 320,000 tested, 2.4% active; AID 485313; note: % of control where 0% means no effect; nearly all actives have a fitted effect of over 60% in size
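Stably transfected Huh7 (NPC1 promoter→luciferase), 1500 cells/well in Opti-MEM + 10% FBS, 2 h settle, then compound 24 h at 37 °C. Luminescence after 10 min with Amplite reagent.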
Rab9 promoter act: activators of Rab9 promoter; Huh7 Rab9 promoter-luciferase reporter, luminescence, 24 h; Potency, µM (highest dose often 9.22 µM), for the others: at the top dose activation, negative = inhibition, most hits filed as activators; 320,000 tested, 2.8% active; AID 485297; note: % of control where 0% means no effect; nearly all actives have a fitted effect of over 60% in size
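Promoter activation is measured as luciferase luminescence in Huh7 cells stably transfected with a Rab9 promoter–luciferase construct, following 24 h compound exposure at 37 °C and 10 min reagent incubation at ambient temperature.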
ELG1 genotox: genotoxicity induction in ELG1-luciferase HEK293T cells | 330,000 tested, 1.3% active | AID 504466 | HEK293T ELG1-luciferase reporter, luminescence, 16 h | Potency, µM (top dose mostly 46 µM), for inactives: top-dose activity change, positive = activation, usual class: activators; note: % of control where 0% means no effect; nearly all actives have a fitted effect of over 60% in size
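ELG1-luciferase HEK293T cells, 2,000/well; compound pinned in; 16 hr, 37 °C, 5% CO2; ONE-Glo, 30 min RT; luminescence on CCD imager.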
Luc counter: counter-screen: inhibitors of Kinase-Glo firefly luciferase; Q27757; Kinase-Glo luciferase, ATP luminescence, 8 min; Potency, µM (titrated, usually from 38.3 µM), for inactives: top-dose activity change, negative = inhibition, most hits filed as inhibitors; 200,000 tested, 0.28% active; note: % is set by controls: 0 for no effect and ±100 for the full control effect; nearly all actives have a fitted effect of over 60% in size
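Compound is pinned into ATP-containing buffer (10 uM ATP, imidazole pH 7.2, 7 mM MgCl2). Kinase-Glo luciferase reagent is then added. Light output is recorded following an 8-min room-temperature incubation.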
The depositor's hits bear a star; ? = inconclusive; . = not tested or not shown; [ ] = dose if it differs, or a comment. Calls come from the whole dose curve; as a rule, active = well fitted curve in the direction sought with a large enough effect; inconclusive = small, poorly fitted or top-dose-only effect, or another doubt; inactive = no such curve, though single readings can be large; an effect the other way counts as inactive or inconclusive. Potency is the fitted concentration of half-maximal effect.

SMILES | SMN2 splice up | FLuc counter | NPC1 prom act | Rab9 promoter act | ELG1 genotox | Luc counter
O=C(NCc1ccccc1F)c1ccc2ccccc2n1 | . | -15% | 3% | 0% | 4% | .
CCOC(=O)c1c(NC(=O)Cn2nc(C(=O)O)c3ccccc3c2=O)sc(CC)c1C | 5% | -10% | -1% | -2% | 1% | 2%
Cc1ccccc1OCC(=O)N/N=C/c1c(C)nn(-c2ccccc2)c1Cl | 17% | ? | -6% | -8% | 0% | 2%
O=C(N[C@H](Cc1cc(=O)[nH]c2ccccc12)C(=O)O)c1ccc(Cl)cc1 | . | 6% | -1% | -4%[1.84 µM] | 0% | .
O=C(Nc1ccc2c(c1)OCCO2)c1ccc(NC(=O)C2CCCO2)cc1 (stereo not drawn) | -5% | 12µM* | 14% | 22% | 5% | -2%
CCCN(C(=O)CCOc1ccc(C(C)(C)C)cc1)c1c(N)n(Cc2ccccc2)c(=O)[nH]c1=O | . | 6% | -1% | -2% | 0% | .
CCOC(=O)c1ccc(NC(=O)c2nn(CC)cc2Br)cc1 | ? | 11µM* | ? | ? | ? | -15%
CCC(C)C(=O)Nc1nnc(-c2cccs2)s1 (stereo not drawn) | 6% | ? | ? | 3.5µM* | ? | 2%
C=CCNC(=S)NNC(=O)COc1ccc2cc(Br)ccc2c1 | 11µM* | -2% | ? | 3.2µM* | ? | 1%
Cc1ccccc1Nc1nnc(SCC(=O)NCc2ccco2)s1 | 6% | 3% | 1% | 4% | 0% | 2%
COc1ccc(-c2ncncc2-c2ccccc2)c(O)c1 | . | -2% | 0% | 6% | -12% | .
COC(=O)c1cc(C(C)=O)n2ccccc12 | 12% | 11% | -2% | -3% | ? | -1%
CCCNC(=O)c1cc2cc([N+](=O)[O-])ccc2s1 | -13% | 0% | -2% | -8% | 0% | 1%
Cc1ccc(CN/C=C/C(=O)c2ccc(Br)cc2)cc1 | 17% | 17µM* | 20% | 20% | 5% | -3%
Cc1cccc(NC(=O)CSc2nc3ccccc3nc2N2CCCC2)c1C | . | -7% | -11% | 5% | -5% | .
O=C(COc1ccccc1)Nc1ccc2[nH]ncc2c1 | . | ? | 15% | 0% | -6% | .
CCOC(=O)N1CCC(Nc2ccc(N3C(=O)C4CCCCC4C3=O)cc2[N+](=O)[O-])CC1 (stereo not drawn) | -39% | -14% | -2% | 2% | -3% | -2%
CCOc1ccc(C(=O)CSc2nnc3cc(C)c4ccccc4n23)cc1 | . | -3% | . | . | . | .
COc1ccc(-c2cc(C(=O)Nc3cc(C)ccc3O)no2)cc1 | . | -8% | ? | 20% | 21µM* | .
CC(=O)Oc1ccc2nc(/C=C/c3ccccc3)oc(=O)c2c1 | . | 1.1µM* | -5% | 4% | 3% | .
COc1ccccc1Cc1nc2ccccc2nc1SCC(=O)Nc1c(C)cccc1C | . | -4% | . | . | . | .
Cc1cc(Nc2ccc(N=Nc3ccc(O)c4ncccc34)cc2)nc(C)n1 | 17%[9.22 µM] | . | . | . | . | -3%[7.66 µM]
Cc1[nH]c2ccccc2c1/C=N/NC(=O)c1ccc(N)cc1 | . | 12µM* | -5% | 1% | 7% | .
COc1ccc(NC(=O)CSc2nc(C3CC3)nc3ccccc23)c(OC)c1 | . | 6% | -2% | -3% | -28% | .
Cc1ccc(SCc2cn3ccccc3n2)cc1 | . | 5.4µM* | 1.3µM* | 1.6µM* | 5.2µM* | .
SMILES | SMN2 splice up | FLuc counter | NPC1 prom act | Rab9 promoter act | ELG1 genotox | Luc counter
O=C(Cc1cccs1)Nc1cccc(-c2nc3cc4ccccc4cc3[nH]2)c1 | 6.3µM* | 0.85µM* | 1.6µM* | 1.8µM* | ? | ?
O=C(NN/C(=N/S(=O)(=O)c1ccc(Cl)cc1)c1ccccc1)c1ccc(O)cc1 | 22% | 15µM* | 6% | 0% | ? | -4%
CCCOc1ccc(/C=N/Nc2ccccc2[N+](=O)[O-])c(O)c1 | -95% | 0.11µM* | ? | ? | ? | 8.9µM*
CC(=O)Nc1ccc2nc(-c3ccco3)[nH]c2c1 | ? | 17µM* | 23% | ? | 16% | -21%
CCOC(=O)/C=C/c1cnn(-c2ccccc2)c1 | . | 15µM* | ? | ? | ? | -4%
C/C(=N\NC(=O)c1cc(C(C)C)[nH]n1)c1ccncc1 | . | ? | ? | ? | 9% | .
Cc1ccc2oc(-c3cccc(NC(=O)Cc4ccc(Cl)cc4)c3)nc2c1 | -5% | 1% | . | . | . | .
CC(C)Oc1ccc(C(=O)NCC(=O)N2CCN(S(=O)(=O)/C=C/c3ccccc3)CC2)cc1 | . | 1% | -2% | -1% | -3% | .
O=C(O)c1nn2cc(CCO)cnc2c1Cl | . | ? | -4% | -2% | 13% | 0%
COC(=O)c1ccc(C2=NOC(C)(c3sc(-c4ccccc4)nc3C)C2)cc1 (stereo not drawn) | . | ? | 2% | 0% | 4% | .
Cc1ccc(-n2c(C)cc(/C=C3\SC(=O)NC3=O)c2C)cc1 | . | 2.7µM* | 2.5µM* | 0.71µM* | ? | .
COc1ccc(CCNC(=O)CC(c2ccccc2)c2cc(C)ccc2O)cc1OC (stereo not drawn) | . | 0% | -4% | 0%[1.84 µM] | -13% | .
COc1ccc(S(=O)(=O)CCC(=O)NCCc2ccc(C)cc2)cc1 | 5% | 2% | -1% | -3% | 1% | -2%
O=c1cc(-c2ccccc2Cl)oc2c(Br)ccc(O)c12 | 10µM* | 12µM* | ? | 3.5µM* | ? | -2%[39.9 µM]
CCC1CCCCN1CCCNC(=O)c1ccc(CS(=O)(=O)c2ccccc2OC)o1 (stereo not drawn) | . | -2% | -6% | -3% | 0% | .
Cc1cc(NC(=O)CSc2nc3c(C)ccc(C)c3cc2C#N)no1 | . | 0% | -16% | 0% | 17% | .
CC(C)(C)c1ccc(COc2ccsc2C(=O)O)cc1 | 16% | 15µM* | 10% | ? | 18% | 0%
COc1cccc(-c2ccc3c(N)c(C(=O)c4ccc(F)cc4)sc3n2)c1 | -25% | -4% | . | . | . | .
CCOc1ccc2nc(N3CCCC(C(=O)NCC4CCCO4)C3)sc2c1 (stereo not drawn) | . | 4.8µM* | ? | ? | 13% | .
Cc1ncc(CSC(=N)N)n1Cc1ccccc1 | 4%[9.22 µM] | . | . | . | . | -5%[7.66 µM]
Cc1ccc(-n2nc(C(=O)Nc3ccc(Br)cc3C)c(=O)n(C)c2=O)cc1 | . | -3% | . | . | . | .
O=C(NC(=S)NC1CCCC1)c1ccccc1 | . | 17µM* | ? | ? | ? | .
CCCn1c(C)cc(/C=C(\C#N)C(=O)OCC(=O)Nc2cccc(S(N)(=O)=O)c2)c1C | . | 3.8µM* | 14% | 25% | 5% | .
CCc1ccc(C2=CC(c3cccc(OC)c3OC)n3c(nc4ccccc43)N2)cc1 (stereo not drawn) | . | 4.3µM* | . | . | . | .
CC1(C)Cc2c(sc(NC(=O)C(=O)N3CCCC3)c2C(=O)O)CO1 | . | -2% | 1% | -5% | 3% | .
